Reference: PubChem BioAssay (NCATS)
Records with an inconclusive call do not appear. The source made the active and inactive calls. The call rests on the fitted dose curve; in most records, active means well fitted cell-killing curve with a large enough effect; inconclusive means small, poorly fitted or top-dose-only effect, or effect the other way; inactive means no such curve, though single readings can be large or run the other way. Positions of bridges follow the written chain, without caps; N, C: chain ends. Non-standard residues stand in square brackets, D forms with d. Residues, ends and D or L forms follow the SMILES beside them. ξ: configuration not given here. *: point of attachment. Octanoyl(6-Me) = CCC(C)CCCCC(=O)*; ξThr(3R) = C[C@@H](O)C(N)C(=O)O; dDab = NCC[C@@H](N)C(=O)O; Dab = NCC[C@H](N)C(=O)O

Tests used:
[1] = Quantitative High-Throughput drug screen in 47 multiple myeloma cell lines against the NCATS MIPE library collection: OCIMY1_PLB cell viability assay (AID 1918979); further: nearly all actives have a fitted effect of over 35% in size;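 on viability: 100% = DMSO-only wells and 0% = cell-free media-only wells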
Summary of the method: (§1)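 MIPE 4.0 approved/investigational drugs; 500 cells/well; 48 h 37 °C humidified 5% CO2; CTG luminescence readout; DMSO = 100%, media = 0% viability.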

[2] = Quantitative High-Throughput drug screen in 47 multiple myeloma cell lines against the NCATS MIPE library collection: MM1R_ATCC cell viability assay (AID 1918981); further: nearly all actives have a fitted effect of over 35% in size
Summary of the method: as §1

[3] = Quantitative High-Throughput drug screen in 47 multiple myeloma cell lines against the NCATS MIPE library collection: LP1_DSMZ cell viability assay (AID 1918982); further: nearly all actives have a fitted effect of over 35% in size
Summary of the method: as §1

[4] = Quantitative High-Throughput drug screen in 47 multiple myeloma cell lines against the NCATS MIPE library collection: L363_DSMZ cell viability assay (AID 1918984); further: nearly all actives have a fitted effect of over 40% in size
Summary of the method: as §1

[5] = Quantitative High-Throughput drug screen in 47 multiple myeloma cell lines against the NCATS MIPE library collection: KMS34_JCRB cell viability assay (AID 1918985); further: nearly all actives have a fitted effect of over 40% in size
Summary of the method: as §1

[6] = Quantitative High-Throughput drug screen in 47 multiple myeloma cell lines against the NCATS MIPE library collection: OCIMY7_PLB cell viability assay (AID 1918987); conditions: OCI-MY7 myeloma viability, CellTiter-Glo ATP, 48 h; viability (% of DMSO): at 45.8 µM (top of the series); further: nearly all actives have a fitted effect of over 65% in size
Summary of the method: as §1

[7] = Quantitative High-Throughput drug screen in 47 multiple myeloma cell lines against the NCATS MIPE library collection: OCIMY5_PLB cell viability assay (AID 1918988); further: nearly all actives have a fitted effect of over 65% in size
Summary of the method: as §1

[8] = Quantitative High-Throughput drug screen in 47 multiple myeloma cell lines against the NCATS MIPE library collection: OPM1_PLB cell viability assay (AID 1918989); further: nearly all actives have a fitted effect of over 40% in size
Summary of the method: as §1

[9] = Quantitative High-Throughput drug screen in 47 multiple myeloma cell lines against the NCATS MIPE library collection: SKMM1_PLB cell viability assay (AID 1919863); conditions: SKMM1 myeloma viability, CellTiter-Glo ATP, 48 h; viability: active compounds read low; further: nearly all actives have a fitted effect of over 35% in size
Summary of the method: as §1

[10] = Quantitative High-Throughput drug screen in 47 multiple myeloma cell lines against the NCATS MIPE library collection: U266_ATCC cell viability assay (AID 1919864); further: nearly all actives have a fitted effect of over 35% in size;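 on viability (% of DMSO control): 0% = media-only wells without cells and 100% = DMSO-only wells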
Summary of the method: as §1

[11] = Quantitative High-Throughput drug screen in 47 multiple myeloma cell lines against the NCATS MIPE library collection: XG6_PLB cell viability assay (AID 1919865); further: nearly all actives have a fitted effect of over 40% in size
Summary of the method: as §1

[12] = Quantitative High-Throughput drug screen in 47 multiple myeloma cell lines against the NCATS MIPE library collection: XG1_PLB cell viability assay (AID 1919866); further: nearly all actives have a fitted effect of over 35% in size
Summary of the method: as §1

[13] = Quantitative High-Throughput drug screen in 47 multiple myeloma cell lines against the NCATS MIPE library collection: UTMC2_PLB cell viability assay (AID 1919868); conditions: CellTiter-Glo ATP luminescence, 48 h; viability (% of DMSO control): at 45.8 µM (top of the series); further: nearly all actives have a fitted effect of over 55% in size;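 on viability (% of DMSO control): 100% = DMSO-only wells and 0% = media-only wells without cells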
Summary of the method: as §1

[14] = Quantitative High-Throughput drug screen in 47 multiple myeloma cell lines against the NCATS MIPE library collection: PCM6_Riken cell viability assay (AID 1919870); further: nearly all actives have a fitted effect of over 30% in size
Summary of the method: as §1

[15] = Quantitative High-Throughput drug screen in 47 multiple myeloma cell lines against the NCATS MIPE library collection: RPMI8226_ATCC cell viability assay (AID 1919871); further: nearly all actives have a fitted effect of over 30% in size
Summary of the method: as §1

[16] = Quantitative High-Throughput drug screen in 47 multiple myeloma cell lines against the NCATS MIPE library collection: OPM2_DSMZ cell viability assay (AID 1919872); further: nearly all actives have a fitted effect of over 30% in size
Summary of the method: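 Primary qHTS used for cherry-picking: cells at 500/well, library compounds for 48 h (37C, 5% CO2), luminescent ATP assay.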

[17] = Quantitative High-Throughput drug screen in 47 multiple myeloma cell lines against the NCATS MIPE library collection: KMS28PE_JCRB cell viability assay (AID 1918983); further: nearly all actives have a fitted effect of over 35% in size
Summary of the method: as §1

[18] = Quantitative High-Throughput drug screen in 47 multiple myeloma cell lines against the NCATS MIPE library collection: VP6_DJ cell viability assay (AID 1919867); further: nearly all actives have a fitted effect of over 40% in size;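 on viability (% of DMSO): 100% = DMSO-only wells and 0% = wells with media alone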
Summary of the method: as §1

[19] = Quantitative High-Throughput drug screen in 47 multiple myeloma cell lines against the NCATS MIPE library collection: PE2_PLB cell viability assay (AID 1919869); further: nearly all actives have a fitted effect of over 35% in size
Summary of the method: as §1
Potency means the concentration at half of the fitted maximal effect.

N#CNC(=NCCCCCCOc1ccc(Cl)cc1)Nc1ccncc1
active: Potency [1] 0.0105 µM | Potency [2] 0.0093 µM | Potency [3] 0.0187 µM | Potency [4] 0.662 µM | Potency [5] 0.0148 µM | Potency [7] 0.0074 µM | Potency [8] 0.003 µM | Potency [9] 0.0166 µM | Potency [10] 18.7 µM | Potency [11] 18.7 µM | Potency [14] 0.001 µM | Potency [15] 0.0418 µM | Potency [16] 0.0148 µM
inactive: Potency [6] | Potency [12] | Potency [13]

COc1ccc2cc([S+]([O-])Cc3ncc(C)c(OC)c3C)nc2c1
inactive: Potency [1] | Potency [2] | Potency [3] | Potency [17] | Potency [5] | Potency [7] | viability [9] 122% | Potency [11] | Potency [12] | Potency [18] | Potency [14] | Potency [15]

C[C@](Cc1c[nH]c2ccccc12)(NC(=O)OC1C2CC3CC(C2)CC1C3)C(=O)NC[C@H](NC(=O)CCC(=O)O)c1ccccc1 (some centres not stated)
inactive: Potency [1] | Potency [2] | Potency [3] | Potency [7] | viability [9] 114% | Potency [10] | Potency [19] | Potency [15] | Potency [16]

CC(=O)N[C@@H]1[C@H](O[C@@H]2c3ccc(c(Cl)c3)Oc3cc4cc(c3O[C@H]3O[C@H](CO)[C@@H](O)[C@H](O)[C@H]3NC(=O)CCCCCCCC(C)C)Oc3ccc(cc3Cl)C[C@H]3NC(=O)[C@H](N)c5ccc(O)c(c5)Oc5cc(O)cc(c5)[C@H](NC3=O)C(=O)N[C@H]4C(=O)N[C@H]3C(=O)N[C@@H]2C(=O)N[C@@H](C(=O)O)c2cc(O)cc(O[C@H]4O[C@H](CO)[C@@H](O)[C@H](O)[C@H]4O)c2-c2cc3ccc2O)O[C@H](CO)[C@@H](O)[C@@H]1O
inactive: Potency [1] | Potency [2] | Potency [17] | Potency [4] | Potency [5] | Potency [12] | Potency [18] | Potency [13] | Potency [19] | Potency [14] | Potency [15]

CCCCC(=O)O[C@]1(C(=O)CO)[C@@H](C)C[C@H]2[C@@H]3CCC4=CC(=O)C=C[C@]4(C)[C@@]3(F)[C@@H](O)C[C@@]21C
active: Potency [5] 0.0372 µM | Potency [7] 0.0093 µM | Potency [8] 0.0372 µM | Potency [18] 14.8 µM
inactive: Potency [1] | Potency [2] | Potency [17] | viability [9] 122% | Potency [11] | Potency [12] | Potency [19] | Potency [16]

CCC(C)CCCCC(=O)N[C@@H](CCN)C(=O)NC(C(=O)N[C@H](CCN)C(=O)N[C@@H]1CCNC(=O)C([C@@H](C)O)NC(=O)[C@@H](CCN)NC(=O)[C@@H](CCN)NC(=O)[C@@H](CC(C)C)NC(=O)[C@H](Cc2ccccc2)NC(=O)[C@H](CCN)NC1=O)[C@@H](C)O (stereo partly drawn) ({Octanoyl(6-Me)}-[Dab][ξThr(3R)][dDab][dDab][Dab]F[dL][dDab][dDab][ξThr(3R)]; lactam 4-C)
inactive: Potency [1] | Potency [2] | Potency [3] | Potency [17] | Potency [5] | Potency [6] | viability [9] 110% | Potency [12] | Potency [19] | Potency [14] | Potency [16]

COC1=C2C[C@@H](C)C[C@H](OC)[C@@H](O)[C@@H](C)C=C(C)[C@H](OC(N)=O)[C@@H](OC)C=CC=C(C)C(=O)NC(=CC1=O)C2=O
active: Potency [1] 0.166 µM | Potency [2] 0.0372 µM | Potency [3] 1.18 µM | Potency [17] 0.132 µM | Potency [4] 7.43 µM | Potency [5] 0.166 µM | Potency [6] 0.0743 µM | Potency [7] 0.0372 µM | Potency [8] 0.418 µM | Potency [10] 0.132 µM | Potency [11] 0.332 µM | Potency [12] 0.209 µM | Potency [18] 0.132 µM | Potency [13] 0.209 µM | Potency [19] 0.296 µM | Potency [14] 0.148 µM | Potency [15] 0.105 µM | Potency [16] 0.332 µM

CC[C@H]1OC(=O)[C@H](C)[C@@H](O[C@H]2C[C@@](C)(OC)[C@@H](O)[C@H](C)O2)[C@H](C)[C@@H](O[C@@H]2O[C@H](C)C[C@H](N(C)C)[C@@H]2O)[C@](C)(OC)C[C@@H](C)C(=O)[C@H](C)[C@@H](O)[C@]1(C)O
active: Potency [9] 0.105 µM
inactive: Potency [1] | Potency [2] | Potency [3] | Potency [17] | Potency [4] | Potency [6] | Potency [8] | Potency [11] | Potency [12] | Potency [13] | Potency [19] | Potency [14] | Potency [15] | Potency [16]

COc1cc(OC)c(C=CS(=O)(=O)Cc2ccc(OC)c(NCC(=O)O)c2)c(OC)c1
active: Potency [1] 0.418 µM | Potency [2] 2.35 µM | Potency [17] 0.469 µM | Potency [4] 0.0469 µM | Potency [5] 0.209 µM | Potency [6] 0.264 µM | Potency [7] 0.59 µM | Potency [8] 0.332 µM | Potency [9] 0.235 µM | Potency [10] 0.526 µM | Potency [11] 0.833 µM | Potency [18] 0.372 µM | Potency [13] 0.166 µM | Potency [19] 0.469 µM | Potency [14] 0.418 µM | Potency [16] 0.372 µM

Oc1cc2c(cc1O)C1c3ccc(O)c(O)c3OCC1(O)C2 (configuration not stated)
inactive: Potency [1] | Potency [2] | Potency [3] | Potency [5] | Potency [6] | Potency [7] | Potency [8] | viability [9] 120% | Potency [10] | Potency [11] | Potency [12] | Potency [15] | Potency [16]
active: Potency [19] 20.9 µM

O=C(c1ccc(F)cc1)N1CCC[C@H](c2nc(-c3ccc(F)cc3)no2)C1
inactive: Potency [1] | Potency [3] | Potency [17] | Potency [4] | Potency [5] | Potency [8] | Potency [10] | Potency [11] | Potency [12] | Potency [18] | Potency [14] | Potency [16]

CC1=C(C(=O)Nc2cc3cn[nH]c3cc2F)C(c2ccc(Cl)cc2F)N=C(c2ccnc(Cl)c2)N1 (configuration not stated)
inactive: Potency [1] | Potency [3]
active: Potency [2] 18.7 µM | Potency [17] 20.9 µM | Potency [4] 18.7 µM | Potency [6] 5.9 µM | Potency [7] 16.6 µM | Potency [8] 18.7 µM | Potency [11] 14.8 µM | Potency [13] 3.72 µM | Potency [14] 6.62 µM
